Source: PubChem (National Center for Advancing Translational Sciences (NCATS))
Cycloheximide cs – affects cycloheximide protein synthesis inhibition readout, counter-screen. max response, %. cell reporter, cycloheximide protein synthesis inhibition counterscreen. actives 12% (n = 300,000); in the data active = max response mostly above about 13%, no sharp cut-off; inactive = mostly below about 14%; also: read at 38.3 µM for the half of the compounds with a filed dose; 0% is about no effect
Shiga toxin inh – inhibitors of Shiga toxin in Vero cells. Vero cells, Shiga toxin protein synthesis inhibition reporter. AID 2315. actives 9.2% (n = 290,000). inhibition, % at 38.7 µM; in the data active = inhibition mostly above about 28%, no sharp cut-off; inactive = mostly below about 43%; also: 0% is about no effect
Giardia FBPA inh – blocks Giardia fructose-bisphosphate aldolase activity; purified Giardia FBPA; Potency, µM (highest dose often 59.6 µM), for the others: at the top dose activity, negative = inhibition, usual class: inhibitors; actives 0.71% (n = 290,000); also: potency is read from the fitted curve at half-maximal effect; % is scaled to controls: 0 for no effect and ±100 for the full control effect; nearly all actives have a fitted effect of over 55% in size
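Giardia FBPA (40 nM reagent) was preincubated 10 min at RT with compound (up to 57.5 uM final), then substrate plus GAPDH/TPI/NAD/arsenate coupling system with diaphorase/resazurin was added; resorufin fluorescence (525/598 nm) was read after 20 min.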
Tb PYK inh – inhibitors of Trypanosoma brucei pyruvate kinase. Q57TT1. TbPYK enzyme, Kinase-Glo Plus ATP luminescence, 45 min. actives 0.12% (n = 410,000). Potency, µM (highest dose often 76.8 µM), inactives show at the highest dose activity, negative = inhibition, most hits filed as inhibitors; also: potency is read from the fitted curve at half-maximal effect; % is scaled to controls: 0 for no effect and ±100 for the full control effect; nearly all actives have a fitted effect of over 50% in size
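In this concentration-response screen, enzyme-free wells defined baseline while DMSO plates tracked drift. Each reaction combined TbPYK, substrate, compound and 130 uM ADP for 45 min at room temperature. Kinase-Glo Plus luminescence gave the signal.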
LmPK inh – LmPK (Leishmania mexicana) enzyme inhibition. Q27686. purified LmPK, Kinase-Glo ATP luminescence, 1 h. Potency, µM (titrated, usually from 57.5 µM), for inactives: at the highest dose activity change, negative = inhibition, hits mostly inhibitors. actives 0.37% (n = 290,000). AID 1721; also: potency is read from the fitted curve at half-maximal effect; % is scaled to controls: 0 for no effect and ±100 for the full control effect
Target sequence (Q27686 whole entry, looked up): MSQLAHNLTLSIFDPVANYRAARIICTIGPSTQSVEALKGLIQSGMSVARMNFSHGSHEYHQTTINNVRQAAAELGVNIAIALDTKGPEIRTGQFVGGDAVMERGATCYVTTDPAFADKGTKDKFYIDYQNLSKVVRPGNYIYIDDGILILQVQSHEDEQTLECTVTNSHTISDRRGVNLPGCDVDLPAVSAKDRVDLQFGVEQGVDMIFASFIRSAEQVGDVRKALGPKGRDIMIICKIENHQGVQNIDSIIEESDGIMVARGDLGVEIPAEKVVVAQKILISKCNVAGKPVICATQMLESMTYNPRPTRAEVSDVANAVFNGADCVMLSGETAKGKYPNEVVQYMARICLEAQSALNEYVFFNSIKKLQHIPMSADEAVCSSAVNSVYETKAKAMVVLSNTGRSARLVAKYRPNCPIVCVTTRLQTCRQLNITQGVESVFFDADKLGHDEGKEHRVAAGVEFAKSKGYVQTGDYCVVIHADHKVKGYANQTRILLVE
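In 50 mM imidazole pH 7.2 with 7 mM MgCl2, LmPK (0.1 nM) turned over PEP (0.5 mM) and ADP (0.1 mM) for 1 h at room temperature. Luciferase read-out of ATP.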
Sm TGR block – blocks Schistosoma mansoni thioredoxin glutathione reductase. Q962Y6. purified TGR, DTNB reduction, TNB absorbance 405 nm. Potency, µM (highest dose often 114 µM), inactives show at the highest dose activity change, negative = inhibition, usual class: inhibitors. actives 3% (n = 360,000); also: potency is read from the fitted curve at half-maximal effect; % is scaled to controls: 0 for no effect and ±100 for the full control effect; nearly all actives have a fitted effect of over 60% in size
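TGR 20 nM + NADPH 100 uM (dispensed conc.), cpd preinc 15 min RT; start with NADPH (500 uM addition) then DTNB (15 mM addition). Kinetic TNB absorbance, 405 nm filter. Four-parameter Hill fit across titration.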
* = called active by the depositor; ? = inconclusive; / = not tested or not shown; + = active, no number; [ ] = remark or other dose. This is one part of a sample in which hits are shown more often than they occur. Unless noted, calls follow the shape of the dose curve; as a rule, active = well fitted curve in the direction sought with a large enough effect; inconclusive = small, poorly fitted or top-dose-only effect, or another doubt; inactive = no such curve, though single readings can be large; an effect the other way counts as inactive or inconclusive.

SMILES | Cycloheximide cs | Shiga toxin inh | Giardia FBPA inh | Tb PYK inh | LmPK inh | Sm TGR block
O=C(CN1C(=O)c2cccc([N+](=O)[O-])c2C1=O)N1CCc2ccccc2C1 | / | / | / | 5% | / | /
Cc1c(C(=O)OCC(=O)N2c3ccccc3CC2C)oc2ccccc12 (stereo not drawn) | -2 | 11 | -1% | -3% | -7% | -2%
CCCC[C@@H]1C[C@H]1C(NC(=O)c1cccs1)c1ccc(Cl)cc1 (stereo partly drawn) | / | / | -2% | / | / | /
Cc1cccc(NC(=O)c2cccc([N+](=O)[O-])c2O)c1C | / | / | / | 2% | / | /
CC(CN1CCOCC1)C(Cc1ccccc1)(Cc1ccccc1)C(=O)N1CCCC1 (stereo not drawn) | / | / | / | -12%[157 µM] | / | /
CCN(c1ccccc1)c1ncnc2c1cnn2-c1ccc(C)cc1C | / | / | / | -1% | / | 11%
COc1cccc(CC2(CO)CCCN(Cc3ccc(-c4ccco4)cc3)C2)c1 (stereo not drawn) | -1 | 10 | -3% | -25% | 1% | 18µM*
c1coc(C2Nc3ccccc3C3OCCC23)c1 (stereo not drawn) | 8 | 16 | 1% | 2% | 4% | -6%
COC(=O)c1ccc(-c2ccc(Cl)cc2)nc1C | 95* | 37* | 0% | -4% | -14% | 21%
CCN(CC)C(=O)C(=O)Nc1ccc(Oc2ccccc2)cc1 | 24* | 78* | -10% | -2% | 5% | /
C/C(=N\NC(=O)c1ccoc1C)c1ccc(Cl)s1 | 41* | 87* | -1% | -3% | 0% | 2%
COc1ccc(N2C(=O)CC(NC3CC3)C2=O)cc1 (stereo not drawn) | 5 | -2 | -5% | 7% | 1% | -21%
O=S(=O)(c1ccc(F)cc1)c1snnc1-c1ccccc1 | 4 | -2 | ? | 2% | 2% | 35µM*
Cc1ccc(/C=N/NC(=O)Cc2cccs2)o1 | 8 | 23 | -6% | -4% | -2% | -28%
CCn1c2ccccc2c2cc(/C=N/NC(=O)c3ccc(O)cc3)ccc21 | 26* | + | -11% | -11% | 2% | 6%
COc1cccc(-c2nnc(SCC(=O)NC3CCS(=O)(=O)C3)n2C)c1 (stereo not drawn) | / | / | / | -13% | / | -7%
CCn1cc(S(=O)(=O)c2ccc(Cl)cc2)c(=O)c2cc(F)c(N3CCOCC3)cc21 | / | / | / | -6% | / | -2%
CC12CCC(=O)N1C(C(=O)Nc1cc(Cl)ccc1N1CCCC1)CS2 (stereo not drawn) | / | / | / | 1% | / | -16%
O=C(Nc1nccs1)c1ccc(-c2ccc(F)cc2)o1 | 41* | 95* | 0% | -1% | -3% | -22%
CCCCCCCCCC(=O)NC(CN1CCOCC1)[C@H](O)c1ccccc1 (stereo partly drawn) | / | / | -1% | / | / | /
C/C(=N\Nc1ccccc1[N+](=O)[O-])c1ccccc1O | 41* | 90* | -1% | 0% | -5% | ?
Cc1cc(C)c2nc(N(CCCN(C)C)C(=O)c3ccc4c(c3)CCCC4)sc2c1 | / | / | / | 1% | / | 2%
Cc1cc(C(=O)Nc2cc(C)on2)on1 | -3 | 16 | -7% | -2% | 0% | 4%
Cc1cc(C)c(C(=O)COC(=O)c2cccc(S(=O)(=O)NCc3ccccc3)c2)cc1C | 23* | 11 | 0% | -16% | -2% | 1%
CC(=O)NC(c1cccc(F)c1)c1nc(-c2cccc(C(F)(F)F)c2)cs1 (stereo not drawn) | / | / | / | -1% | / | /
SMILES | Cycloheximide cs | Shiga toxin inh | Giardia FBPA inh | Tb PYK inh | LmPK inh | Sm TGR block
COc1ccc(OCc2cccc(C(=O)Nn3cc([N+](=O)[O-])cn3)c2)cc1 | 5 | 2 | 2% | 1% | -6% | -19%
O=C(Nc1nc2ccccc2n1CCN1CCOCC1)c1cccc([N+](=O)[O-])c1 | / | / | / | 0% | / | /
O=C(c1cnccn1)N1CCC2(CCCN(C(c3ccccc3)c3ccccc3)C2)CC1 | / | / | 0% | -2% | / | /
Cc1ccccc1-c1cncnc1N(C)Cc1ccco1 | / | / | -8% | / | / | /
Cc1nc2ccc(NC(=O)c3cnc(Cl)c(Cl)c3)cc2s1 | 18* | 71* | 1% | -1% | 2% | -6%
Cc1ccc(/C=C/C(=O)c2ccc(O)cc2)cc1 | 28* | 49* | -6% | 0% | -19% | -36%
Cc1cccc(C)c1NC(=O)CNC(=O)Cc1c[nH]c2ccccc12 | / | / | / | -12% | / | -4%
CCC(C)Sc1nnc(NS(=O)(=O)Cc2ccccc2)s1 (stereo not drawn) | 15* | 22 | -11% | -3% | 0% | 32%
COc1ccc(S(=O)(=O)N2CCCCC2)cc1NC(=O)COC(=O)c1ccco1 | / | / | / | 1% | / | /
Cc1ccc2c(c1)-c1c(cnn1CC(=O)N1CCN(c3ccccc3F)CC1)CO2 | / | / | / | 1% | / | 13%
CCc1ccc(NC(=O)c2cc(-c3ccco3)on2)cc1 | 52* | 57* | -2% | -9% | 4% | -21%
Cn1c(=O)c([N+](=O)[O-])c(-n2ccnc2)c2ccccc21 | -6 | 21 | -12% | -5% | 9% | 35µM*
CSc1nsc(SCC(=O)Nc2ccccc2F)n1 | 31* | 58* | 1% | -1% | -1% | 0%
CC(C)OC(=O)/C(=C\c1ccc2c(c1)c1ccccc1n2C)NC(=O)c1ccccc1 | 29* | 67* | -2% | 1% | -3% | 16%
O=C(N/N=C/c1c[nH]c2ccccc12)c1ccc2c(c1)OCCO2 | 55* | 94* | -4% | -5% | -16% | 3%
N#C/C(C(=O)c1ccccc1)=C1/CCCN1 | 19 | 52 | 4% | -1% | 2% | 4%
COc1ccc(C(=O)NCc2cccnc2)cc1S(=O)(=O)N1CCCc2ccccc21 | 19* | 30 | 4% | -3% | -4% | 8%
NNC(=O)c1nc[nH]c1C(=O)Nc1ccccc1 | 14* | 22* | -5% | 2% | 2% | 3%
COc1cccc(-c2cc(C(=O)NCc3ccco3)no2)c1 | 50* | 86* | 0% | -1% | 5% | -1%
O=C(NC1CCCCC1)C(=S)NCCc1ccccc1 | -3 | 5 | ? | ? | 2% | 9%
CCc1ccc(C(=O)Nc2nc3ccccc3[nH]2)cc1 | -10 | -12 | 14% | -11% | ? | -19%
O=CC(O)C1OC(=O)C(O)C1O (stereo not drawn) | / | / | / | 3% | / | /
Cc1ccc(-c2cn(-c3ccccc3)c(SCC(N)=O)n2)cc1C | 37* | 43* | -5% | 4% | 1% | -18%
COc1ccc(OC)c(NC(=O)CN2C(=O)CC(C)Sc3ccccc32)c1 (stereo not drawn) | / | / | / | 0% | / | 1%
O=C(Nc1ccc2oc(-c3ccccc3Cl)nc2c1)c1cncc(Br)c1 | 66* | 71* | 2% | 2% | 0% | 0%
